Source: PubChem BioAssay AID651812 (National Center for Advancing Translational Sciences (NCATS), 2012)
Out of some 2,100 compounds screened, about 650 (31%) were called active. Inconclusive results (about 16%) are left out. The list shows a part of the results. A number with no mark means an inactive call. Calls follow the shape of the dose curve; as a rule, active = well fitted inhibition curve with a large enough effect; inconclusive = small, poorly fitted or top-dose-only effect; inactive = flat fitted curve, though single readings scatter.

test: qHTS for inhibitors of Vif-A3G interactions: Cherry picks; details: HeLa A3G-eYFP + Vif (tagged APOBEC3G with the HIV-1 protein that degrades it), 24 h; Potency: eYFP fluorescence increase; series mostly up to 36.9 µM; activity, negative = fluorescence increase: at the top concentration; also: nearly all actives have a fitted effect of over 80% in size; as to activity, negative = fluorescence increase: % of control where 0% means no effect
Outline: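 HeLa cells stably expressing A3G-eYFP and Vif, cultured overnight then exposed to compounds at several concentrations for 24 hours at 37 C, 5% CO2; cellular yellow fluorescence (488 nm ex, 500-530 nm em) imaged on Acumen, MG132 positive control.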
Potency is read from the fitted curve at half-maximal effect.

Structure (SMILES) | activity, negative = fluorescence increase | Potency
CCn1c(CNC(=O)C23CC4CC(CC(C4)C2)C3)nnc1SCC(=O)Nc1ccc(OC)cc1 | -2.38% [at 46.1 µM] | 
Cc1c(Cl)cccc1NC(=O)c1oc2ccc(S(=O)(=O)N3CCC4(CC3)OCCO4)cc2c1C | -4.65% [at 46.1 µM] | 
CCCCN1C(=O)C2Cc3c([nH]c4ccccc34)CN2C1=S (stereo not given) |  | 14 µM (active)
Cn1c(=O)c2cc(NC(=O)Cc3cccc4ccccc34)ccc2n1-c1ccccc1 | -7.98% | 
CCOC(=O)c1cnc(-n2nc(C)cc2C)nc1NNc1cc(C)nc(-c2ccccc2)n1 | -4.37% [at 46.1 µM] | 
COc1cc(/C=C2\COC/C(=C\c3cc(OC)c(OC)c(OC)c3)C2=O)cc(OC)c1OC | -2.34% | 
C=CCNc1nc(-c2ccccc2)c(C(=O)OCC)cc1C#N | -3.17% | 
COc1ccc2cc(C(=O)C3CCCN(Cc4ccccn4)C3)ccc2c1 (stereo not given) | 13.5% [at 46.1 µM] | 
CS(=O)(=O)N(CC(=O)N1CCN(Cc2ccccc2)CC1)c1ccccc1F | 1.65% [at 46.1 µM] | 
CCCCN1C(=O)/C(=C2/Sc3ccccc3N2C)S/C1=N\c1ncn[nH]1 |  | 18.4 µM (active)
COc1ccc(OC)c(S(=O)(=O)N/N=C\c2cn(CC(N)=O)c3ccccc23)c1 | -0.126% | 
COc1cc(C(=O)NCCOc2cc(C)cc(C)c2)c(Br)c(OC)c1OC | 2.34% | 
O=[N+]([O-])c1cc(-c2nc(-c3ccccc3)no2)ccc1NCc1ccco1 |  | 10.3 µM (active)
Fc1ccc2nc3[nH]c4ccccc4c3nc2c1 |  | 1.4 µM (active)
C[C@]12CCC[C@H](O1)c1c(cc3c(c1O)C(=O)c1c(O)cc(O)cc1C3=O)O2 |  | 13 µM (active)
Nc1c(C(=O)N/N=C/c2cccnc2)oc2nc(-c3ccccc3)cc(-c3ccco3)c12 |  | 5.8 µM (active)
CCNc1cc(N2CCN(C3CCCCC3)CC2)c2noc3c2c1C(=O)c1ccccc1-3 |  | 16.4 µM (active)
CC(=O)c1cccc(-c2ccnc3c2CC(C(=O)NCC2CC2)O3)c1 (stereo not given) | -3.12% | 
CN(C)CCCNc1cc(N2CCN(C3CCCCC3)CC2)c2noc3c2c1C(=O)c1ccccc1-3 |  | 20.6 µM (active)
Cc1ccc(-c2cc(NC=O)c3ncc(-c4cnn(C)c4)n3c2)cc1 | -23.5% | 
CCN1CCc2c(sc(-n3cccc3)c2C(C)NC(=O)Nc2ccc(C(=O)OC)cc2)C1 (stereo not given) | 10.3% [at 46.1 µM] | 
O=C(COc1ccccc1)NC(=S)Nc1cccc2c(O)cccc12 | -6.15% | 
Cc1cc(/C=C2\NC(=S)N(C)C2=O)ccc1N1CCCC1 |  | 8.86 µM (active)
NC(=O)c1ccccc1NC(=S)NC(=O)CCc1ccccc1 | 1.18% | 
CC(=O)Nc1ccc(-c2ccnc3c2CC(C(=O)NCc2ccccc2)O3)cc1 (stereo not given) | -8.78% | 

Structure (SMILES) | activity, negative = fluorescence increase | Potency
C(=C\c1c[nH]c2ccccc12)/c1nccc2ccccc12 |  | 14.6 µM (active)
Nc1c(C(=O)Nc2ccccc2F)sc2nc(-c3ccco3)ccc12 |  | 23.1 µM (active)
N#CC1=C(N)C(C#N)(C#N)[C@H](c2ccoc2)[C@H]2CN(Cc3ccccc3)CC=C12 | -15.3% | 
Cc1cc(N/N=C/c2ccc([N+](=O)[O-])o2)nc2ccccc12 |  | 20.6 µM (active)
Cc1ccnc(N/C=C(\C#N)c2nc(-c3cccc(Br)c3)cs2)c1 |  | 14 µM (active)
COc1ccc(N=Cc2sc(O)c3ccccc23)cc1 |  | 12.5 µM (active)
CCS(=O)(=O)C1=NN2C(=N)/C(=C\c3ccc(SCc4ccco4)o3)C(=O)N=C2S1 | -18.8% [at 46.1 µM] | 
CCOc1ccc(Cn2c3ccc(OC)cc3c3nc4ccccc4nc32)cc1 |  | 16.4 µM (active)
COc1cc(Cn2c3ccc(NC(=O)CCc4ccccc4)cc3c(=O)n2C)ccc1F | -4.37% | 
CN1/C(=C/C=C(C#N)C#N)C(C)(C)c2ccccc21 |  | 18.4 µM (active)
COc1cccc(-c2cnc3c(NC=O)cc(-c4cc(OC)c(OC)c(OC)c4)cn23)c1 | -0.111% | 
Nc1c(C(=O)Nc2nccs2)sc2nc(-c3cccs3)cc(C(F)(F)F)c12 |  | 14 µM (active)
CCOc1ccc(S(=O)(=O)Nc2cc3c(C(=O)OC)c(COC)oc3c3ccccc23)cc1 | -1.7% [at 46.1 µM] | 
CC(=O)Nc1ccc(C2=CC(=O)C[C@H](c3ccc(Cl)cc3)C2)cc1 |  | 18.4 µM (active)
N#CC1=C2SCC(O)(c3ccccc3)N2C(=O)CC1c1ccccc1 (stereo not given) | -17.3% | 
CCN(c1ccc(NC(=O)CCc2nc3sc4c(c3c(=O)[nH]2)CCCC4)cc1)C(C)C | -3.33% [at 46.1 µM] | 
CCOC(=O)c1ccc(N=Nc2c(C)c(C#N)c(O)[nH]c2=O)cc1 | -10.2% [at 46.1 µM] | 
O=C(NCc1cccnc1)c1cccc(NS(=O)(=O)c2ccc(Br)cc2)c1 | -0.847% | 
Cc1ccc2nc(NC(=O)CN(C)S(=O)(=O)c3cccc4nsnc34)sc2c1 | -2.5% | 
CN1CCN(c2nc3ccccc3nc2NS(=O)(=O)c2ccc(Br)cc2)CC1 | 6.19% [at 46.1 µM] | 
COc1cc2cc(-c3ccc(OC)c(OC)c3C)nc(N)c2cc1OC | -18.8% | 
CCOc1cc(Br)cc(/C=C2\SC(=Nc3ccccc3)NC2=O)c1O | -2.38% | 
COc1cc(/C=N\Nc2ccc([N+](=O)[O-])cc2)ccc1OCC(=O)Nc1ccc(C)c(C)c1 |  | 8.2 µM (active)
COc1cc(OC)cc(C(=O)Nc2ccccc2C(=O)NC2CC2)c1 | -10.4% | 
O=C1NC(c2cccc(Cl)c2)Nc2ccccc21 (stereo not given) | -1% | 
